Screens (PubChem)
DAX1 inh-1 – inhibitors of DAX1 repression of SF-1 activated StAR promoter | HEK293T StAR-luciferase reporter, SF-1/DAX-1 repression relief | inhibition, % at 6.8 µM | 370,000 tested, 1.1% active | AID 652010;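 active = inhibition above the mean over all tested compounds plus 3 SD, cut at about 3.6% in these data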;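 note: 0% = DAX-1 cells with DMSO and 100% = cells lacking DAX-1 with DMSO; higher inhibition means more luminescence from relief of DAX-1 repression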
DAX1 inh-2 – inhibitors of human orphan nuclear receptor DAX1 (NR0B1). HEK293 Gal4-DAX1 luciferase reporter, luminescence. 340,000 tested, 0.99% active. P51843. inhibition, % at 6.75 µM;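 active = inhibition above the mean over all tested compounds plus 3 SD, cut at about 4.2% in these data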;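 note: 0% = DAX1-transfected cells with DMSO and 100% = empty-vector control cells with DMSO; inhibition shows as a rise in luminescence from relieved DAX1 repression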
hcDAF12 agonist – activates DAF-12 receptor from parasite H. contortus; 370,000 tested, 1.4% active; HEK293 hcDAF-12 lit1-tk-luc reporter, luminescence; 0% DMSO, 100% Δ7-dafachronic acid; AID 652067; activation, % at 6.8 µM;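 active = activation above the mean of all tested compounds plus 3 SD, cut at about 5.5% in these data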;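 note: 100% = response to 3 µM Δ7-dafachronic acid high control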
hgDAF12 agonist – activates the H. glycines DAF-12 receptor ligand-binding domain; HEK293 GAL4-hgDAF12 UAS-luciferase reporter, agonist luminescence; normalized to butyrate control; 370,000 tested, 1.8% active; AID 687014; activation, % at 6.8 µM;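 active = activation above a cutoff set at the mean of all screened compounds plus 3 SD, cut at about 10% in these data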;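 note: 0% = DMSO wells and 100% = sodium butyrate wells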
ssDAF12 agonist – activators of S. stercoralis DAF-12 nuclear receptor. HEK293 ssDAF-12/GRIP1 lit1-tk-luc reporter, luminescence; % of 3 µM dafachronic acid response. activation, % at 6.8 µM. 370,000 tested, 1% active. AID 652126;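 active = activation above the mean over all tested compounds plus 3 SD, cut at about 0.9% in these data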;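 note: 0% = DMSO-only wells and 100% = 3 µM delta7-dafachronic acid wells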
LXR ag – LXR-beta agonism as hcDAF-12 counter-screen. shares compounds with hcDAF12 agonist. HEK293 Gal4-LXR tk-luc reporter, luminescence, 24 h; normalized: DMSO 0%, positive control 100%. activation, % at 6.8 µM. 3,400 tested, under 10 active;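 active = mean percent activation of the reporter above a cutoff set as the average over tested compounds plus their standard deviation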
Target sequence (P55055 whole entry, looked up, the tested form may be a part): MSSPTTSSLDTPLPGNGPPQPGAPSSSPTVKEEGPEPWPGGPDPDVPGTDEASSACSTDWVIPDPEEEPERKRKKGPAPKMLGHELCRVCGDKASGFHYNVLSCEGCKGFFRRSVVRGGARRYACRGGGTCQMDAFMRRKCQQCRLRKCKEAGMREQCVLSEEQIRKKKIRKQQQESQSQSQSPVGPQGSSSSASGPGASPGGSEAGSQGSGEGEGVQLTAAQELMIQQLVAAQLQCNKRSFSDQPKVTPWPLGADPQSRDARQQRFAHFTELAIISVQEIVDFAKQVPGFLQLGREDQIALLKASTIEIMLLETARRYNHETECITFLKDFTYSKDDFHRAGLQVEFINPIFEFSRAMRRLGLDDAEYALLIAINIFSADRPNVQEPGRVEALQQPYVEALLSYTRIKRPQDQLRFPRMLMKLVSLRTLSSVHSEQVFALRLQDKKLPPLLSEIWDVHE
hcDAF12 ag – confirmation of H. contortus DAF-12 agonists; HEK293 hcDAF-12 lit1-tk-luc reporter, luminescence; % of Δ7-dafachronic acid response; shares compounds with hcDAF12 agonist; 3,400 tested, 61% active; activation, % at 6.8 µM;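 active = mean activation across triplicate tests above the threshold derived from the earlier primary screen, cut at about 5.5% in these data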;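 note: 0% = DMSO only wells and 100% = 3 µM Δ7-dafachronic acid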
Numbers without * were called inactive; x = no result given. This is a sample that favours compounds with a hit; in the whole collection about 4.1% have one here.

SMILES	DAX1 inh-1	DAX1 inh-2	hcDAF12 agonist	hgDAF12 agonist	ssDAF12 agonist	LXR ag	hcDAF12 ag
COc1ccc(CN2CN3Cc4cc(F)ccc4C3CS2(=O)=O)cc1 (configuration not stated)	0	x	-2	1	-2	x	x
CCN(CC)C(=O)C(=O)c1cn(CC(=O)N2CCc3ccccc3C2)c2ccccc12	-2	-1	-1	-1	-1	x	x
O=C(Nc1ccc(-c2ccc([N+](=O)[O-])cc2)cc1)c1ccccc1F	1	2	1	0	-2	x	x
Cc1nc(-c2ccccc2)sc1C1(C)CC(c2ccc(C#N)cc2)=NO1 (configuration not stated)	0	0	-2	1	-2	x	x
O/N=C1\CC/C(=N\O)c2nn(-c3ccccc3Cl)nc21	-1	0	0	1	-2	x	x
CCCCC(=O)/C=C/n1c(=S)oc2ccccc21	1	0	6.6*	8	1	0	4
Cn1cc(C2CC(c3ccccc3)=NN2C(=O)c2ccccc2)c2ccccc21 (configuration not stated)	2	2	7.9*	6	0	0	4
COc1ccc(-c2cc(OC)c3ccccc3n2)cc1	0	2	4	1	-1	x	x
COc1cc(/C=N/Nc2ccccn2)ccc1O	2	4.3*	7.3*	12*	0	1	7.6*
CCCCCCc1c(C)c2ccc(OCC(=O)N3CCC[C@H]3C(=O)O)c(C)c2oc1=O	0	1	3	0	-2	x	x
Cc1cc(C)n(-c2nc(C)nc3c2cnn3-c2ccccc2)n1	0	1	10*	-1	0	0	7.8*
COc1cc(N=Nc2cccc(S(N)(=O)=O)c2)c2ccccc2c1N	0	3	9.2*	-2	0	0	3
Brc1ccc(/C=C/C=N/Nc2nc3ccccc3s2)cc1	0	0	4	1	0	x	x
Cc1ccc(NC(=O)c2cc(-c3ccccc3)nn2-c2ccccc2)cc1	-1	-2	-1	-2	-2	x	x
CCN1c2ccccc2NC2C1C(C(C)=O)C(=O)N2c1ccc(Cl)cc1 (configuration not stated)	0	0	8.8*	-3	0	0	0
COc1ccccc1C(=O)NNC(=O)c1ccc(F)cc1	2	1	9.3*	10	0	1	6.8*
CC(=O)c1ccc(OCc2cc(=O)n3ccsc3n2)cc1	1	4	9.8*	9	-1	0	3
O=C(NC(=S)Nc1nc2c(ccc3ccccc32)s1)c1cccs1	-1	1	9.0*	6	0	0	5.9*
COc1ccc(-c2nnc3c4ccccc4c(C)nn23)cc1	1	2	6.7*	7	1	0	5.7*
COc1ccc(NC(=O)c2cc(C3CCCCN3C(=O)CCc3ccccc3)on2)c(C)c1 (configuration not stated)	-2	x	-2	1	-1	x	x
CC(C)N1CCc2c(sc(NC(=O)C(F)(F)F)c2-c2nc3ccccc3s2)C1	x	x	-1	9	0	x	x
O=C(Nc1ccccc1N1CCCC1)c1cc2ccccc2o1	2	1	7.5*	12*	1.9*	0	6.7*
COc1ccc(-c2nnc(SCC(=O)Nc3cc(C)on3)n2N)cc1OC	0	0	-2	0	0	x	x
Cc1ccc(NC(=O)c2c(Cl)nc3ccccn23)cc1	3	3	12*	13*	1.1*	1	10*
CC(=NNc1nc2ccccc2s1)c1ncccn1	-2	-4	11*	12*	0	0	1
SMILES	DAX1 inh-1	DAX1 inh-2	hcDAF12 agonist	hgDAF12 agonist	ssDAF12 agonist	LXR ag	hcDAF12 ag
CCCc1nc2oc3ccccc3c(=O)c2c(=O)n1-c1ccccc1	0	x	9.5*	4	1.2*	1	8.0*
COc1ccc2c(c1OC)C(=O)N1C(C(=O)O)Cc3c([nH]c4ccccc34)C21 (configuration not stated)	1	2	8.8*	3	1	0	3
CC(=O)N[C@@H]1C[C@@H]2O[C@H](CO)CC[C@@H]2O[C@@H]1CCc1ccc(-c2ccc(F)cc2)cc1	0	x	-3	-3	-1	x	x
CC(C)[C@@H](CO)NC(=O)[C@H]1O[C@@H](n2cnc3c(N)ncnc32)[C@H](O)[C@@H]1O	0	x	-1	-4	-1	x	x
O=C1CCCCC1Sc1nnc(-c2ccc3c(c2)OCO3)o1 (configuration not stated)	0	-7	-3	-12	-3	x	x
O=C(Cc1ccccc1F)Nc1ccc(S(=O)(=O)N2CCCCC2)cc1	-1	0	-1	0	-1	x	x
O=C(CSc1ncnc2scc(-c3ccc(Cl)cc3)c12)Nc1ccccc1-c1ccccc1	-1	x	-2	-2	-2	x	x
Clc1ccc(Nc2nc(-c3cccnc3)cs2)cc1	2	1	9.3*	12*	1.9*	1	11*
O=C(CNCc1ccc(Cl)cc1)Nc1cc(S(=O)(=O)N2CCCC2)ccc1Cl	-3	-1	-2	-1	-2	x	x
Cc1ccc2nc(-c3ccc(SCC(=O)N4CCc5ccccc54)nc3)[nH]c2c1	1	1	7.1*	5	0	1	6.4*
Cc1ccc(/C=C(/NC(=O)c2ccccc2)C(=O)NC(Cc2c[nH]c3ccccc23)C(=O)O)cc1 (configuration not stated)	1	-2	4	4	0	x	x
CC(C)c1ccccc1NC(=O)COC(=O)Cc1c[nH]c2ccccc12	1	0	7.9*	3	1.3*	0	4
CCN1CCCCC(NC(=O)COCc2ccccc2)C1=O (configuration not stated)	-1	x	-2	-2	-1	x	x
O=C(N/N=C/c1ccccc1[N+](=O)[O-])c1ccncc1	0	1	1	1	0	x	x
CC(C)c1ccc2oc(-c3cc(N)ccc3O)nc2c1	-1	-1	0	-8	-2	x	x
O=C(CSc1ccc(-c2ccc(Cl)cc2)nn1)Nc1ccc2c(c1)OCCO2	0	1	0	-1	-1	x	x
CCCCNC(=S)N(CCO)Cc1cc2cc3c(cc2[nH]c1=O)OCCO3	0	2	7.2*	1	-1	0	3
CN(C)c1ccc(-c2nnc(-c3ccccc3F)o2)cc1	3	1	10*	13*	1	2	6.5*
S=C(Nc1ccc(Br)cc1)N1CCCC1	0	1	7.4*	1	-2	0	2
COc1ccc(N2C(=O)[C@@H]3[C@H](C2=O)[C@H]2C=CC=NN2[C@@H]3C(=O)Nc2ccc(Cl)cc2)cc1	0	x	6.5*	-1	0	0	1
